The results in this text go back to PubChem BioAssay (Tox21).

Records with an inconclusive call do not appear. A structure can be active in one record and inactive in another. The source made the active and inactive calls. Unless noted, the call rests on the fitted dose curve.

Experiment [1] in a line: Nuclear factor erythroid 2-related factor 2/antioxidant responsive element (Nrf2/ARE) small molecule agonists: qHTS cell viability counter screen in human keratinocytes (AID 1919968; active means well fitted curve in the direction sought with a large enough effect in the repeat runs; an effect the other way counts as inactive or inconclusive; further: nearly all actives have a fitted effect of over 55% in size; further: potency means the concentration at half of the fitted maximal effect). The method in brief:
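Seed 1,500 KeratinoSens cells per well, then incubate 5 h at 37 C/5% CO2. Add compounds in DMSO and incubate 23 h. Add CellTiter-Fluor, wait 1 h and read fluorescence.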
For orientation: qHTS replaces the single test concentration by a dilution series.

Experiment [2] in a line: Nuclear factor erythroid 2-related factor 2/antioxidant responsive element (Nrf2/ARE) small molecule agonists: luciferase reporter gene qHTS assay in human keratinocytes (AID 1919969). Further: nearly all actives have a fitted effect of over 35% in size. Further: potency means the concentration at half of the fitted maximal effect. In general terms: A reporter such as luciferase makes a cellular process visible.
Experiment [3] addresses Gonadotropin-releasing hormone receptor (Homo sapiens) (UniProt P30968). Kind of experiment: Human gonadotropin-releasing hormone receptor (GnRHR) small molecule agonists, calcium flux assay in GnRHR-HEK293 cells (AID 1920063). Further: nearly all actives have a fitted effect of over 35% in size. The method in brief: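 Cells: HEK293 stably expressing human GnRHR. Steps: overnight (18 h) culture, 1 h calcium dye loading at 37 C, compound addition, kinetic fluorescence read at 480/540 nm. Each compound tested at 15 concentrations in triplicate.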
(Calcium assays in cells follow changes in intracellular calcium, usually with a dye or a luminescent sensor.)

Experiment [4] has as its target KiSS-1 receptor (Homo sapiens) (UniProt Q969F8). In words: Human kisspeptin (KISS1R) small molecule agonists, calcium flux assay in KISS1R-HEK293 cells (AID 1920064; active means well fitted curve in the direction sought with a large enough effect in the repeat runs; an effect the other way counts as inactive or inconclusive). A digest of the protocol:
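Cells plated and incubated 18 h; dye added, 1 h at 37 C; compounds in DMSO pinned in; signal read at 480/540 nm every second for 3 min. Each compound tested at 15 concentrations in triplicate.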

The nature of experiment [5]: G protein-coupled receptor (GPCR) small molecule agonists, calcium flux assay: HEK293 wild type cell line counter screen (AID 1920065). A digest of the protocol:
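Counter-screen of the Tox21 10K library for non-specific calcium release: dye-loaded cells received compounds in DMSO and were monitored by kinetic fluorescence (480/540 nm, 3 min). Fifteen concentrations, run in triplicate.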

Experiment [6] in a line: p53 small molecule agonists, cell-based qHTS assay with human liver microsomes (AID 1963577).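 Further: p53 response element beta-lactamase reporter cells with liver microsomes plus NADPH.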 The method in brief:
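p53RE-bla cells; 5 h settle, 37 C/5% CO2; cpd + HLM 0.5 mg/mL + NADPH 0.5 mg/mL (final); 16 h 37 C; LiveBLAzer 2 h RT dark; fluorescence readout.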

The nature of experiment [7]: p53 small molecule agonists, cell-based qHTS assay with rat liver microsomes (AID 1963578). The method in brief: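 Rat liver microsome activation: microsomes 0.5 mg/mL, NADPH 0.5 mg/mL final; p53RE-bla cells, 16 h 37 C; LiveBLAzer readout, 2 h RT dark.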
The nature of experiment [8]: p53 small molecule agonists, cell-based qHTS assay: qHTS cell viability counter screen (AID 1963581). Further: nearly all actives have a fitted effect of over 45% in size. A digest of the protocol: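 Cells: HCT-116 with p53 response element-driven beta-lactamase. Treatment: 16 h, 37 C, compounds in DMSO. Read: CellTiter-Glo luminescence after 30 min RT.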
Experiment [9] can be described thus: p53 small molecule agonists, cell-based qHTS assay (AID 1963582; active means well fitted activation curve with a large enough effect in the signal ratio in the repeat runs, not every such curve was filed as active; the % refers to the signal ratio). A digest of the protocol:
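Quantitative HTS in p53RE-bla cells: after a 5 h settling period, compounds delivered in DMSO were left on cells for 16 h at 37 C, and reporter induction was measured as fluorescence following 2 h substrate loading.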

Experiment [10] deals with 5-hydroxytryptamine receptor 2A (Homo sapiens) (UniProt P28223). Kind of experiment: 5-hydroxytryptamine receptor 2A (HTR2A) small molecule antagonists, cell-based qHTS assay (AID 1963586). Further: nearly all actives have a fitted effect of over 45% in size. A digest of the protocol:
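Antagonist-mode intracellular calcium assay: DOI (4 nM) added after 5 min compound pre-incubation at room temperature to dye-loaded HTR2A-CHO cells. Fluorescence followed for 3 min, sampled every second.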

For experiment [11] the target is unchanged. In words: 5-hydroxytryptamine receptor 2A (HTR2A) small molecule agonists, cell-based qHTS assay (AID 1963587). Further: nearly all actives have a fitted effect of over 30% in size. Further: potency means the concentration at half of the fitted maximal effect. A digest of the protocol:
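CHO cells stably expressing human HTR2A, plated 18 h, loaded with calcium dye 1 h at 37 C. Agonist mode: compounds added and intracellular calcium fluorescence recorded kinetically for 2 min at 1 sec intervals.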

Experiment [12] deals with Muscarinic acetylcholine receptor M1 (Homo sapiens) (UniProt P11229). Kind of experiment: Cholinergic receptor muscarinic 1 (CHRM1) small molecule antagonists, cell-based qHTS assay (AID 1963588). Further: nearly all actives have a fitted effect of over 40% in size. A digest of the protocol: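 CHRM1-CHO calcium-flux assay, antagonist mode. Cells were seeded 18 h, dye-loaded 1 h at 37 C and given compound for 5 min at RT, then acetylcholine was added at 50nM. FDSS fluorescence was read 3 min; 15 concentrations, three runs.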

The target is the same in experiment [13]. Kind of experiment: Cholinergic receptor muscarinic 1 (CHRM1) small molecule agonists, cell-based qHTS assay (AID 1963589). Further: nearly all actives have a fitted effect of over 35% in size. A digest of the protocol: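 Agonist-mode qHTS in CHO cells stably carrying human muscarinic M1. Intracellular calcium is tracked by fluorescence every second after compound transfer; each compound runs at 15 concentrations in three independent runs.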

The nature of experiment [14]: cAMP Responsive Elements (CRE) small molecule agonists, cell-based qHTS assay (AID 1963590). The method in brief:
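Agonist mode qHTS in CRE-bla HEK 293T cells: compounds dosed from DMSO for 3 h at 37 C/5% CO2, followed by LiveBLAzer B/G FRET substrate for 2 h at room temperature.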

The nature of experiment [15]: cAMP Responsive Elements (CRE) small molecule antagonists, cell-based qHTS assay (AID 1963591; active means well fitted inhibition curve with a large enough effect in the signal ratio in the repeat runs, not every such curve was filed as active; the % refers to the signal ratio). A digest of the protocol:
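Antagonist mode: test compounds are co-incubated with the adenylyl cyclase activator NKH477 (0.25 uM final) on CRE-bla HEK293T cells for 3 h at 37 °C, followed by LiveBLAzer substrate loading.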

Experiment [16] addresses Beta-2 adrenergic receptor (Homo sapiens) (UniProt P07550). In words: Adrenergic beta2 receptor (ADRB2) small molecule antagonists, cell-based qHTS assay (AID 1963592). Further: series mostly up to about 92 µM; nearly all actives have a fitted effect of over 50% in size. A digest of the protocol: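 Cells (CHO, stable ADRB2 overexpression) incubated 18-20hr at 37C; compounds added from DMSO; agonist mix (1nM isoproterenol, 100uM IBMX, 25uM Ro-20-1724) added; 0.5hr RT; d2-cAMP and anti-cAMP-cryptate added; 1hr RT; 665/615 nm read.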

The target is the same in experiment [17]. Kind of experiment: Adrenergic beta2 receptor (ADRB2) small molecule agonists, cell-based qHTS assay (AID 1963593).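 Further: CHO cells stably overexpressing human ADRB2.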 The method in brief: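 CHO cells stably over-expressing ADRB2 were plated overnight at 37C, then dosed with compounds plus a stimulation mix containing 100uM IBMX and 25uM Ro-20-1724 for 0.5hr at room temperature. cAMP was measured by HTRF competition, 1hr.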

The target in experiment [18] is D(2) dopamine receptor (Homo sapiens) (UniProt P14416). In words: Dopamine D2 receptor (DRD2) small molecule agonists, cell-based qHTS assay (AID 1963594). Further: nearly all actives have a fitted effect of over 35% in size. A digest of the protocol:
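HEK293 cells stably expressing human DRD2, pre-treated with PDE inhibitor Ro20-1724 (0.1 mM final) and compound 10 min at room temperature, then stimulated with NKH477 (200nM […]) for 30 min. cAMP read by HTRF (665/620 nm).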

Experiment [19] shares this target. In words: Dopamine D2 receptor (DRD2) small molecule antagonists, cell-based qHTS assay (AID 1963595; active means well fitted inhibition curve with a large enough effect in the signal ratio in the repeat runs, with a control signal flat; the % refers to the signal ratio). A digest of the protocol: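 Cells were plated and grown for 24 h at 37 °C. Ro20-1724 (0.1 mM final) went in first, then compound for 10 min. NKH477 (200 nM) with quinpirole (12 nM) followed for 30 min at RT, then HTRF detection reagents for 1 h.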
The nature of experiment [20]: p53 small molecule agonists, cell-based qHTS assay with human liver microsomes: qHTS cell viability counter screen (AID 1963579). Further: nearly all actives have a fitted effect of over 45% in size. A digest of the protocol: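 Luminescent CellTiter-Glo read-out, 30 min at room temperature, gauged cytotoxicity in p53RE-bla cells exposed 16 h at 37 C to DMSO-dissolved compounds with metabolic activation by human liver microsomes and NADPH, each 0.5 mg/mL final.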

Chain of KiSS-1 receptor (Homo sapiens) (Q969F8 whole entry, looked up): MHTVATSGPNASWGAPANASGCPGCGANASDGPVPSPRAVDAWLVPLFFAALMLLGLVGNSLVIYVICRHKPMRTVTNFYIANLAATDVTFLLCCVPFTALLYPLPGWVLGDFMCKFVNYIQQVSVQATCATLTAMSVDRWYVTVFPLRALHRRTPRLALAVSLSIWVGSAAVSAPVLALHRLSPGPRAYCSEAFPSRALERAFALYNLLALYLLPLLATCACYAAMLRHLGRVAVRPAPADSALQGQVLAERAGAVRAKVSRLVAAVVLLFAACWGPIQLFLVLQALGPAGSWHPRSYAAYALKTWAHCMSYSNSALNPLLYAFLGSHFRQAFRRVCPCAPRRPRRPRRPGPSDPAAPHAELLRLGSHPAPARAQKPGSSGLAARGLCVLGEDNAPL
Chain of 5-hydroxytryptamine receptor 2A (Homo sapiens) (P28223 whole entry, looked up): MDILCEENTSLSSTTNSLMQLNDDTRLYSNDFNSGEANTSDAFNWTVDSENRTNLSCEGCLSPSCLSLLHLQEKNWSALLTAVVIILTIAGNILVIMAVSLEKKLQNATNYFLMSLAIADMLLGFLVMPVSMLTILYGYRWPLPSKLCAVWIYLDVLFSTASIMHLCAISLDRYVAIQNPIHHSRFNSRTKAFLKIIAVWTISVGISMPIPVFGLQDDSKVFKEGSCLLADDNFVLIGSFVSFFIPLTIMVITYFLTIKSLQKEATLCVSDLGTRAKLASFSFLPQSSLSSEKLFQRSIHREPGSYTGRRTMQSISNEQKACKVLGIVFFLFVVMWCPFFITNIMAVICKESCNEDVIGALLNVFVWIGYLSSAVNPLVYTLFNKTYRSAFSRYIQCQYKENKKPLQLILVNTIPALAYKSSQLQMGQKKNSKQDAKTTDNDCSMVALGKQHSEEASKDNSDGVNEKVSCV
Chain of Muscarinic acetylcholine receptor M1 (Homo sapiens) (P11229 whole entry, looked up): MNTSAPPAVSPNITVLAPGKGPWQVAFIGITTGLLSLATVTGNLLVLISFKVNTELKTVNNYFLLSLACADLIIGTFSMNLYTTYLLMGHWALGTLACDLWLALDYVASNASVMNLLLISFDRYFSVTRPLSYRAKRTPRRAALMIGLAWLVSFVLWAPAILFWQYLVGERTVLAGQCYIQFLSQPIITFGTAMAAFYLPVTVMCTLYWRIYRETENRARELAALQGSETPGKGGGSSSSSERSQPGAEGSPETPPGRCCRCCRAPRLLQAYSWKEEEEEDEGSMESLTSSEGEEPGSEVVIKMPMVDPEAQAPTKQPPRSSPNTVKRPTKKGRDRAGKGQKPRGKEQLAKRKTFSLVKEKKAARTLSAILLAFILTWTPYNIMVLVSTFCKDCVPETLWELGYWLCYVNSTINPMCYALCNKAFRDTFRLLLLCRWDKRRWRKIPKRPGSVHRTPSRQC
Chain of Beta-2 adrenergic receptor (Homo sapiens) (P07550 whole entry, looked up): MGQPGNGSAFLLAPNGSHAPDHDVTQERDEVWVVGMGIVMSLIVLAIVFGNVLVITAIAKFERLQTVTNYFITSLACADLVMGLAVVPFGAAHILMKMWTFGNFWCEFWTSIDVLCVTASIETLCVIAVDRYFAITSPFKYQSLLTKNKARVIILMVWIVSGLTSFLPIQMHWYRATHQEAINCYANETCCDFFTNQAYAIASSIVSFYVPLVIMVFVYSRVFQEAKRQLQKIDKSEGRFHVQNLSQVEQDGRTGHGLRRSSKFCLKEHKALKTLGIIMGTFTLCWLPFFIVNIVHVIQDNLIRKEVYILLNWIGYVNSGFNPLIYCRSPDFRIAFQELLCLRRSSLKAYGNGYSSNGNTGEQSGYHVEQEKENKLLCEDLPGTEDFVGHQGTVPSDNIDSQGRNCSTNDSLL
Chain of D(2) dopamine receptor (Homo sapiens) (P14416 whole entry, looked up): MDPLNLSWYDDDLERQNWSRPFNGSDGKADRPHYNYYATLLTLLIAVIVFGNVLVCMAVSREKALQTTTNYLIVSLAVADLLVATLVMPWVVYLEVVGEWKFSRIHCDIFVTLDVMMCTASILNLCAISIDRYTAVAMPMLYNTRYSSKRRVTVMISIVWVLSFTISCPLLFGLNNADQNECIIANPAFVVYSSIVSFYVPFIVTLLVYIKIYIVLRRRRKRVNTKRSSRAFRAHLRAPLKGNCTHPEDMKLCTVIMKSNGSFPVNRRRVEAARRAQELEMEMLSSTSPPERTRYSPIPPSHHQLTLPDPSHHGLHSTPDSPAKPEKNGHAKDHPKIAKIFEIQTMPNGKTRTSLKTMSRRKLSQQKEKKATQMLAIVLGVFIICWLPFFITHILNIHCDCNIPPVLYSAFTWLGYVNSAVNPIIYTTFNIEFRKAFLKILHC
Chain of Gonadotropin-releasing hormone receptor (Homo sapiens) (P30968 whole entry, looked up): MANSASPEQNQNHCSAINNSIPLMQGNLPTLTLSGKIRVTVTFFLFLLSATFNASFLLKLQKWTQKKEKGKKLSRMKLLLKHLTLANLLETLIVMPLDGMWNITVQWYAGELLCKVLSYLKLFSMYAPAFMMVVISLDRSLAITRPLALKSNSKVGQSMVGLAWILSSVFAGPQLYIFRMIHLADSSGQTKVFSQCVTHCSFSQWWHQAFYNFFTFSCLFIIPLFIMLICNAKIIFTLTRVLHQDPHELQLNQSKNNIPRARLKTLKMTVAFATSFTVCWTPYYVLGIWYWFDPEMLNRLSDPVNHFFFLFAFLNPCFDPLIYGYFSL

For `CCCCC(CC)COC(=O)CCCCCCCC(=O)OCC(CC)CCCC` (stereo not given), the Potency is 54.5 µM (active) and inactive in experiment [1]; 15.4 µM (active) and inactive in experiment [2]; 9.77 µM (active) and inactive in [11]. Also, the Potency result in experiment [3], in experiment [4], in [5], in experiment [6], in experiment [7] and in [8] was “inactive” each time. Also, the Potency result in experiment [9], in [10], in [12], in experiment [13], in [14] and in [15] was “inactive” in each case. In addition, the Potency result in experiment [16], in experiment [17], in experiment [18] and in experiment [19] was “inactive” throughout.

For `NCCN1CCNC1=O`, the Potency result in [1], in experiment [2], in experiment [3], in experiment [4], in [5] and in experiment [6] was “inactive” in each case. Besides, the Potency entry in experiment [7], in [8], in experiment [9], in experiment [10], in experiment [11] and in [14] was “inactive” throughout. The Potency result in [15], in experiment [16], in [18] and in experiment [19] was “inactive” each time.

On to `O=C1OC(=O)c2ccccc21`, for which the Potency result in experiment [1], in experiment [2], in experiment [3], in experiment [4], in experiment [5] and in experiment [6] was “inactive” throughout. Further, the Potency result in [7], in [20], in experiment [8], in [9], in experiment [11] and in experiment [12] was “inactive” throughout. Besides, the Potency entry in experiment [13], in experiment [14], in experiment [15], in experiment [16], in experiment [17] and in experiment [18] was “inactive” throughout. Moreover, the Potency result in [19] was “inactive”.

As to `C[n+]1ccn(Cc2ccccc2)c1`, the Potency entry in experiment [1], in experiment [2], in experiment [3], in experiment [4], in experiment [5] and in experiment [6] was “inactive” throughout. The Potency result in experiment [7], in experiment [8], in [9], in experiment [10], in experiment [11] and in experiment [12] was “inactive” each time. The Potency result in experiment [13], in experiment [14], in experiment [15], in [16], in experiment [17] and in [18] was “inactive” throughout. In addition, in [19], the Potency entry is “inactive”.

For the compound `N=c1nc(N2CCCCC2)cc(N)n1O`, the Potency result in experiment [1], in [2], in [3], in [4], in experiment [5] and in experiment [6] was “inactive” throughout. Moreover, the Potency result in experiment [7], in experiment [8], in experiment [9], in experiment [10], in experiment [11] and in [12] was “inactive” each time. The Potency entry in experiment [13], in experiment [14], in experiment [15], in experiment [16], in [17] and in experiment [18] was “inactive” in each case. Besides, the Potency result in experiment [19] is “inactive”.

In the case of `CN(C)CCCN(C)CCCN(C)C`, the Potency entry in [1], in experiment [2], in experiment [3], in [4], in experiment [5] and in [6] was “inactive” throughout. For the same compound, the Potency entry in experiment [7], in experiment [20], in [8], in experiment [9], in [11] and in [13] was “inactive” throughout. For the same compound, the Potency result in [14], in experiment [15], in experiment [16] and in [18] was “inactive” throughout.

For the compound `CC(=O)N(CC(O)CO)c1c(I)c(C(=O)NCC(O)CO)c(I)c(C(=O)NCC(O)CO)c1I` (stereo not given), the Potency entry in experiment [1], in [2], in [3], in experiment [4], in experiment [5] and in experiment [6] was “inactive” each time. Also, the Potency result in [7], in [20], in experiment [9], in [10], in [11] and in [12] was “inactive” in each case. Moreover, the Potency result in experiment [13], in experiment [14], in experiment [15], in experiment [16], in experiment [17] and in experiment [18] was “inactive” throughout. In addition, in [19], the Potency entry was “inactive”.

Consider `CCC(=O)OC(C)(C)C1CC=C(C)CC1` (stereo not given), for which the Potency result in experiment [1], in experiment [2], in experiment [3], in experiment [4], in experiment [5] and in [6] was “inactive” throughout. Besides, the Potency result in experiment [7], in experiment [20], in experiment [8], in [10], in [11] and in [12] was “inactive” each time. For the same compound, the Potency entry in [13], in [14], in experiment [15], in experiment [17], in [18] and in experiment [19] was “inactive” each time.
